Assay results published in PubChem BioAssay (NCI).
This is part of a sample that, as a whole, favours compounds with a hit. Of some 83,000 tested, about 20% had one in any assay.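 In brief: 96-well plates, 48 h treatment, single concentration, percent growth endpoint.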 A number with no mark means an inactive call. Active and inactive are the calls of the source. How the source made its calls: active means growth percent below 10; inactive means the rest.

Each molecule was assayed on OVCAR-8 ovarian (assay: NCI-60 one-dose screen, 48 h (100 = growth as untreated, 0 = no growth, -100 = all killed)). Details: 10 µM unless noted.
Work on `CCOc1ccc(NC(=O)Nc2cc(C(C)C)ccc2C)cc1` yielded a growth of 27.1%.
Molecule `NS(=O)(=O)c1ccc(-n2nc(-c3ccc(Cl)cc3)ccc2=O)cc1` has a growth of 102%.
For `COC(OC)C1(c2ccccc2)NC(=O)NC1=O` (stereo unspecified), the growth was 103%.
In the case of `CC1=C[S+](c2ccccc2)c2cccc3cc4ccccc4c1c23` (stereo unspecified), the growth is reported as -9.27% (active).
`O=C(Nc1ccccc1F)Nc1ccccc1Cl` showed a growth of 101%.
For `O=C(C[n+]1ccccc1Cl)c1ccc2c(c1)CCCC2`, the growth was 102%.
`COc1cc(-c2nc3sc(C)cn3c2/C=C2\C(=O)Nc3ccccc32)c(Br)c(OC)c1OC` gave a growth of 65%.
`CC1(C)N=C(N)N=C(N)N1c1cccc(CCCCc2ccccc2)c1` was tested, and the growth was 0.546% (active).
In the case of `COc1ccc(/C=C2\CS(=O)(=O)C/C(=C\c3ccc(OC)cc3)C2=O)cc1`, the growth is reported as -44.8% (active).
Molecule `CN1CCN(CC(O)COc2c(Br)c(Br)c(Br)c3c2OC(C)(C)C3)CC1` (stereo unspecified) has a growth of 91.1%.
In the case of `CC1(C)N=C(N)N=C(N)N1c1ccc(OCC(=O)Nc2ccccc2)c(Cl)c1`, the growth is reported as 21.9%.
For `COc1ccc2c(c1)nnc1c3cccnc3[nH]c21`, the growth was 3.13% (active).
Molecule `CC(=O)N[C@@H](CNC(=O)c1cc(NC(=O)c2cc(NC(=O)c3cc(NC(=O)c4nccn4C)cn3C)cn2C)cn1C)CC(=O)Nc1cn(C)c(C(=O)Nc2cc(C(=O)Nc3cc(C(=O)Nc4cc(C(=O)NCCCN(C)CCCNC(=O)c5cccc(C(=O)O)c5)n(C)c4)n(C)c3)n(C)c2)n1` has a growth of 96%.
`Nc1ccc(S(=O)(=O)Nc2cc(I)cc(I)c2)cc1` showed a growth of 107%.
Work on `Nc1nc2ccc(CNc3ccc(C(=O)NC(CC(=O)O)C(=O)O)cc3)cc2c(=O)[nH]1` (stereo unspecified) yielded a growth of 13.1%.
In the case of `Cc1cn(C2CC(F)C(CO)O2)c(=O)[nH]c1=O` (stereo unspecified), the growth is reported as 90.4%.
In the case of `CN(C)C(=O)Nc1nc2cc(Cl)c(Cl)cc2[nH]1`, the growth is reported as 13.6%.
`Cc1cccc(NC(=O)CCc2ccc(N3C(N)=NC(N)=NC3(C)C)cc2)c1` gave a growth of 47.7%.
`COc1cc(/C=C/C(=O)c2c(C)[n+]([O-])c3ccccc3[n+]2[O-])ccc1O` gave a growth of 89.4%.
For `CCC1CN2C(=N1)c1ccccc1-c1cc(Cl)ccc12` (stereo unspecified), the growth was -5.17% (active).
Work on `CC(C(C(=O)N1CCCCC1)N1CCCCC1)N1CCCCC1` (stereo unspecified) yielded a growth of 105%.
For `NC(CSC(c1ccccc1)(c1ccccc1)c1ccc(F)cc1)C(=O)O` (stereo unspecified), the growth was 11.1%.
Molecule `CS(=O)(=O)OCC(COS(C)(=O)=O)C(c1ccccc1)c1ccccc1` has a growth of 118%.
With `S=c1ssnc1-c1ccccn1` the growth was 54.9%.
`O=C(Cn1c2ccccc2c2ccncc21)N/N=C/c1cc(O)c(O)c(O)c1` gave a growth of 103%.
Molecule `CN(C)c1ccc(/C=N/N=C(N)N)cc1` has a growth of 91.1%.
In the case of `Cc1cc2c(cc1C)N(C(=O)CCl)CCN2C(=O)CCl`, the growth is reported as -4.44% (active).
Work on `O=C(O)c1cc2ccccc2cc1Nc1ccccc1` yielded a growth of 100%.
Molecule `O=C(Nc1ccccc1Cl)c1c[nH]c(=O)c(-c2ccc(N3CCCOC4(CC4)C3)cc2)c1` has a growth of 58.3%.
Molecule `Clc1ccc2c(c1)nnn1c3ncccc3c(Br)c21` has a growth of 71.9%.
In the case of `Cc1nssc1=S`, the growth is reported as 97.9%.
`FC(F)(F)c1cn(CC2CNC2)c2ncnc(Cl)c12` was tested, and the growth was 92.2%.
Molecule `CN1CCN(Cn2nc(-c3cc(Cl)cc(Cl)c3Cl)n(/N=C/c3ccc(Cl)cc3)c2=S)CC1` has a growth of 93.5%.
`NC(N)=N/N=C/c1ccc([N+](=O)[O-])cc1` gave a growth of 108%.
`CC1=C2C(=C[C@@](C)(CO)[C@@H]2OC(=O)N(C)CCN(C)C(=O)OC(C)(C)C)C(=O)[C@](C)(O)C12CC2` gave a growth of 36.6%.
With `Nc1nc(=S)ss1` the growth was 104%.
`COC(=O)c1oc2c(C(C)=O)c(OCCN3CCCCC3)ccc2c1C` gave a growth of 107%.
`Cc1cc[n+](CCCC[n+]2ccc(C)cc2)cc1` showed a growth of 108%.

Each molecule was assayed on OVCAR-5 ovarian in the same assay as above. Details: 10 µM unless noted.
With `CCOc1ccc(NC(=O)Nc2cc(C(C)C)ccc2C)cc1` the growth was 57.7%.
Molecule `NS(=O)(=O)c1ccc(-n2nc(-c3ccc(Cl)cc3)ccc2=O)cc1` has a growth of 99.9%.
`COC(OC)C1(c2ccccc2)NC(=O)NC1=O` (stereo unspecified) showed a growth of 122%.
For `CC1=C[S+](c2ccccc2)c2cccc3cc4ccccc4c1c23` (stereo unspecified), the growth was -32.7% (active).
In the case of `O=C(Nc1ccccc1F)Nc1ccccc1Cl`, the growth is reported as 102%.
With `O=C(C[n+]1ccccc1Cl)c1ccc2c(c1)CCCC2` the growth was 102%.
Work on `COc1cc(-c2nc3sc(C)cn3c2/C=C2\C(=O)Nc3ccccc32)c(Br)c(OC)c1OC` yielded a growth of 81.6%.
For `CC1(C)N=C(N)N=C(N)N1c1cccc(CCCCc2ccccc2)c1`, the growth was 38.5%.
`COc1ccc(/C=C2\CS(=O)(=O)C/C(=C\c3ccc(OC)cc3)C2=O)cc1` was tested, and the growth was -20.2% (active).
With `CN1CCN(CC(O)COc2c(Br)c(Br)c(Br)c3c2OC(C)(C)C3)CC1` (stereo unspecified) the growth was 78.9%.
`CC1(C)N=C(N)N=C(N)N1c1ccc(OCC(=O)Nc2ccccc2)c(Cl)c1` gave a growth of 49%.
For `COc1ccc2c(c1)nnc1c3cccnc3[nH]c21`, the growth was 36.1%.
In the case of `CC(=O)N[C@@H](CNC(=O)c1cc(NC(=O)c2cc(NC(=O)c3cc(NC(=O)c4nccn4C)cn3C)cn2C)cn1C)CC(=O)Nc1cn(C)c(C(=O)Nc2cc(C(=O)Nc3cc(C(=O)Nc4cc(C(=O)NCCCN(C)CCCNC(=O)c5cccc(C(=O)O)c5)n(C)c4)n(C)c3)n(C)c2)n1`, the growth is reported as 121%.
Molecule `Nc1ccc(S(=O)(=O)Nc2cc(I)cc(I)c2)cc1` has a growth of 86.5%.
Work on `Nc1nc2ccc(CNc3ccc(C(=O)NC(CC(=O)O)C(=O)O)cc3)cc2c(=O)[nH]1` (stereo unspecified) yielded a growth of 52.2%.
With `Cc1cn(C2CC(F)C(CO)O2)c(=O)[nH]c1=O` (stereo unspecified) the growth was 94.4%.
For `CN(C)C(=O)Nc1nc2cc(Cl)c(Cl)cc2[nH]1`, the growth was 40.3%.
`Cc1cccc(NC(=O)CCc2ccc(N3C(N)=NC(N)=NC3(C)C)cc2)c1` gave a growth of 46.7%.
`COc1cc(/C=C/C(=O)c2c(C)[n+]([O-])c3ccccc3[n+]2[O-])ccc1O` showed a growth of 110%.
`CCC1CN2C(=N1)c1ccccc1-c1cc(Cl)ccc12` (stereo unspecified) showed a growth of 35.6%.
In the case of `CC(C(C(=O)N1CCCCC1)N1CCCCC1)N1CCCCC1` (stereo unspecified), the growth is reported as 117%.
`NC(CSC(c1ccccc1)(c1ccccc1)c1ccc(F)cc1)C(=O)O` (stereo unspecified) showed a growth of 34.9%.
`CS(=O)(=O)OCC(COS(C)(=O)=O)C(c1ccccc1)c1ccccc1` was tested, and the growth was 110%.
`S=c1ssnc1-c1ccccn1` was tested, and the growth was 70.1%.
With `O=C(Cn1c2ccccc2c2ccncc21)N/N=C/c1cc(O)c(O)c(O)c1` the growth was 111%.
`CN(C)c1ccc(/C=N/N=C(N)N)cc1` showed a growth of 116%.
With `Cc1cc2c(cc1C)N(C(=O)CCl)CCN2C(=O)CCl` the growth was -74.4% (active).
`O=C(O)c1cc2ccccc2cc1Nc1ccccc1` gave a growth of 90.8%.
`O=C(Nc1ccccc1Cl)c1c[nH]c(=O)c(-c2ccc(N3CCCOC4(CC4)C3)cc2)c1` was tested, and the growth was 87%.
`Clc1ccc2c(c1)nnn1c3ncccc3c(Br)c21` gave a growth of 101%.
`Cc1nssc1=S` showed a growth of 94.6%.
`FC(F)(F)c1cn(CC2CNC2)c2ncnc(Cl)c12` gave a growth of 112%.
`CN1CCN(Cn2nc(-c3cc(Cl)cc(Cl)c3Cl)n(/N=C/c3ccc(Cl)cc3)c2=S)CC1` was tested, and the growth was 96.3%.
Work on `NC(N)=N/N=C/c1ccc([N+](=O)[O-])cc1` yielded a growth of 99.1%.
Molecule `CC1=C2C(=C[C@@](C)(CO)[C@@H]2OC(=O)N(C)CCN(C)C(=O)OC(C)(C)C)C(=O)[C@](C)(O)C12CC2` has a growth of 19.2%.
With `Nc1nc(=S)ss1` the growth was 114%.
`COC(=O)c1oc2c(C(C)=O)c(OCCN3CCCCC3)ccc2c1C` gave a growth of 107%.
`Cc1cc[n+](CCCC[n+]2ccc(C)cc2)cc1` was tested, and the growth was 104%.
